# Out of some 310,000 compounds screened, about 18,000 (5.8%) were called active. About 22% were inconclusive and are not listed. This is one part of a sample in which actives are shown more often than they occur. A number with no mark means an inactive call. The call rests on the fitted dose curve; in most records, active means well fitted inhibition curve with a large enough effect; inconclusive means small, poorly fitted or top-dose-only effect, or another doubt; inactive means no such curve, though single readings can be large or run the other way.
# Assay: Primary qHTS for delayed death inhibitors of the malarial parasite plastid, 48 hour incubation
# Conditions: P. falciparum luciferase growth in erythrocytes; series mostly up to 28.7 µM; activity change, negative = inhibition: at the top concentration
# In short: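 Parasite viability was followed by luminescence of a genomically integrated firefly luciferase. Cultures held 0.1% parasitemia at 2% hematocrit (final), incubated under 5% CO2 at 37 C.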
# On the % scale 0 is the no-effect control and ±100 the full control effect; potency means the concentration at half of the fitted maximal effect.
Structure (SMILES),"activity change, negative = inhibition",Potency
CC(C)C(=O)Nc1c2c(nn1-c1ccccc1)CSC2,6.94%,–
CN(C)c1ccc(CNC(=O)CN2C(=O)COc3ccc(S(=O)(=O)N4CCCC4)cc32)cc1,14.1%,–
COc1ccc(Br)cc1/C=N/n1c(C)nnc1C,0.549%,–
Cc1c(Cl)cccc1NC(=O)CSc1ccc(-c2cccnc2)nn1,2.52%,–
O=C(COC(=O)/C=C/c1cccs1)NC1CCCCC1,5.56%,–
Cc1onc(-c2ccc(Cl)cc2)c1-c1ccnn1S(=O)(=O)c1ccc(Cl)cc1,–,1.04 µM (active)
COc1ccc(C)cc1NC(=O)c1cc(-c2ccccc2)nc2c1cnn2C(C)C,–,4.65 µM (active)
O=C(Nc1ccc(Cl)cc1)Nc1ccc(Oc2cccnc2)nc1,61.4%,–
CC(OC(=O)CN1C(=O)COc2ccccc21)C(=O)NCc1ccc(F)cc1 (stereo not given),-14.5%,–
CS(=O)(=O)N(Cc1ccc(Cl)cc1)c1ccc(C(=O)NCCSCc2ccco2)cc1,13.7%,–
O=C(Nc1c2c(nn1-c1ccccc1)CS(=O)(=O)C2)C1CCCC1,-1.05%,–
Cc1ccc(-c2nnn(CC(=O)N(CCO)C(C(=O)NC(C)(C)C)c3ccncc3)n2)cc1 (stereo not given),22.3%,–
COc1ccc(-c2cnc(SCCNC(=O)c3ccc4c(c3)OCO4)[nH]2)cc1,-5.01%,–
O=C(Nc1ccc(NC(=O)c2cccs2)cn1)c1ccco1,281%,–
COc1ccc(CNS(=O)(=O)c2ccc(-c3cnc(C4CC4)o3)cc2)cc1,5.18%,–
Cc1nn(C(=O)c2ccoc2C)c(N)c1-c1ccccc1,23.2%,–
Cc1cccc(N2C(=O)c3ccc(C(=O)Nc4cccc(C(=O)O)c4)cc3C2=O)c1,56.5%,–
COc1cc2c(C(=O)O)c(C)n(C)c2c2ccccc12,15.4% [at 0.00184 µM],–
CC1Cc2nc(SCC(=O)Nc3ccccc3F)n(C)c(=O)c2S1 (stereo not given),–,7.38 µM (active)
COc1ccc(C)cc1NC(=O)CSc1ccc(Cl)cc1,-12.7%,–
Cc1cccnc1NC(=O)c1cccc(S(=O)(=O)N2CCN(c3ccc(F)cc3)CC2)c1,-1.14%,–
Cc1ccc(C(=O)NNC(=O)C(C)Oc2ccc3ccccc3c2)o1 (stereo not given),22.6%,–
CC(Sc1nnc(CNC(=O)c2ccccc2F)n1C)C(=O)Nc1nccs1 (stereo not given),5.18%,–
CCOC(=O)c1c(S(=O)(=O)Nc2cccc(Cl)c2)c(C)n(C)c1C,-8.53%,–
COc1ccc(-c2noc(C(C)NS(=O)(=O)c3ccc(NC(C)=O)cc3)n2)cc1 (stereo not given),-9.21%,–
O=C(Cc1cccs1)Nc1ccc([N+](=O)[O-])cc1,-2.04%,–
Cc1cc(NC(=O)COc2ccc(Cl)cc2Cl)n(CCC#N)n1,59.7%,–

Structure (SMILES),"activity change, negative = inhibition",Potency
CCOc1ccc(/C=N\NC(=O)c2c(C)nc3cc(C)ccn23)cc1,-2.1%,–
CCN(CC(=O)Nc1ccc2c(c1)OCO2)S(=O)(=O)c1ccccc1,4.03%,–
NC(=O)CSC1=Nc2ccccc2C2=NC(CCC(=O)NCc3ccc(F)cc3)C(=O)N12 (stereo not given),16.7%,–
CCCCn1c(N)c(N(CC)C(=O)c2ccccc2C(F)(F)F)c(=O)[nH]c1=O,-1.06%,–
CN(C)c1ccc(N/C=C/C(=O)C(F)(F)F)cc1,–,9.28 µM (active)
COc1ccccc1C(=O)NC(CCSC)C(=O)NNC(=O)c1ccccc1C (stereo not given),6.75%,–
CCCCOc1ccc(-c2ncc(C(=O)OCC)c(N)n2)cc1,158%,–
CC1=C(C(=O)OC(C)(C)C)C(c2ccc(Br)cc2)NC(=O)N1CCCC(=O)O (stereo not given),2.52%,–
COc1ccc(-n2c(-c3ccccc3)nc3ccccc3c2=O)cc1,4.43%,–
Cc1ccc(Cn2c(=N)c(S(=O)(=O)c3ccc(C)cc3)cc3c(=O)n4ccccc4nc32)cc1,-12.6%,–
COc1cc2ccccc2cc1C(=O)Nc1ccncc1,35.6%,–
CCN(CC)CCNC(=O)c1ccc(NC(=O)c2c(F)cccc2Cl)cc1,-17.4%,–
COc1ccc(/C=N/NC(=O)c2ccccc2)cc1OS(=O)(=O)c1ccccc1,–,9.28 µM (active)
CCOc1c(Nc2cccc(Cl)c2)c(=O)c1=O,–,7.38 µM (active)
c1ccc(-n2ncc3c(N4CCCC4)ncnc32)cc1,9.64%,–
COc1ccccc1CNC(=O)Cn1cc2c(n1)CCCC2,5.3%,–
Cc1csc(NC(=O)CSc2nnc(-c3cccnc3)o2)n1,6.46%,–
CC(C)c1ccccc1OCC(O)CN(CC(O)COc1cccc2ccccc12)C(C)C (stereo not given),–,1.65 µM (active)
COc1ccc(CN2CC(C(=O)NC3CCCCC3)CC2=O)cc1 (stereo not given),6.73%,–
Cc1cc(Cl)c2oc(C(=O)N3CCC(O)(c4ccccc4)CC3)c(C)c2c1,-1.89%,–
CC1CN(C(=O)CCC(=O)NC2CCN(Cc3ccccc3)CC2)c2ccccc2O1 (stereo not given),-6.56%,–
C=CCOc1ccc(/C=C/C(=O)OCC(=O)NC2CCCCCC2)cc1,26.8%,–
CCN(CC)CCNC(=O)c1ccc(NC(=O)c2cc(-c3ccncc3)nc3ccccc23)cc1,–,0.828 µM (active)
Cc1ccc(N(Cc2ccccc2O)C(=O)c2ccccc2F)cc1,–,9.28 µM (active)
COC(=O)c1cc(NS(=O)(=O)c2ccc3c(c2)c(=O)n(C)c(=O)n3C)cc(C(=O)OC)c1,20.2%,–
O=C(OCC(=O)N1CCCC1)c1ccc(Cl)nc1,2.9%,–
COc1ccc(NS(=O)(=O)c2cc(NC(=O)C3CCCCC3)ccc2N2CCOCC2)cc1,–,10.4 µM (active)

Structure (SMILES),"activity change, negative = inhibition",Potency
Cc1csc2nc(COC(=O)c3cccc(N(C)C)c3)cc(=O)n12,159%,–
Cc1nn(-c2ccccc2)c(C)c1NC(=O)CCl,–,4.65 µM (active)
O=C(NNC(=O)C(O)c1ccccc1)NC1CCCCC1 (stereo not given),25.1%,–
Cc1c(CCC(=O)O)c(=O)oc2cc(OCc3ccc(Br)cc3)ccc12,-9.71%,–
COc1cccc(/C=N/Nc2ncc(C(F)(F)F)cc2Cl)c1O,–,1.04 µM (active)
CCN1CCN(CCNC(=O)c2ccc(/C=C3/Sc4ccccc4N(Cc4cccc(C)c4)C3=O)cc2)CC1,–,11.7 µM (active)
COc1c(O)ccc2c1CN1CCc3cc4c(cc3C1C2)OCO4 (stereo not given),–,1.85 µM (active)
OCCNc1nc2ccccc2n1-c1ncnc2sc3c(c12)CCC3,–,6.57 µM (active)
COc1ccc(S(=O)(=O)N2CCN(C(C)C(=O)Nc3ccc(C(C)C)cc3)CC2)cc1 (stereo not given),–,10.4 µM (active)
Cc1ccc(OCC(=O)NNC(=S)NCc2ccccc2)cc1,-6.04%,–
O=C(c1ccccc1)c1ccc(C(=O)N2CCN(c3ccccc3)CC2)cc1,16.6%,–
Cc1ccc2[nH]c(=O)c(CN(C)S(=O)(=O)c3cccc4nonc34)cc2c1,21.1%,–
CC(C)OC(=O)CN1C(=O)C(=O)c2ccccc21,–,2.62 µM (active)
Cc1ccc(C(C(=O)NCC2CCCO2)N(C(=O)c2snc(C(N)=O)c2N)c2ccc(C(C)C)cc2)o1 (stereo not given),–,9.28 µM (active)
CC(=O)c1ccc(NC(=O)CCNS(=O)(=O)c2cc(Br)cnc2N)cc1,5.08%,–
CCN(CC)CCCNC(=O)c1c(O)c2cc(F)cc3c2n(c1=O)C(C)CC3 (stereo not given),0%,–
O=C(CCn1nnc2ccccc21)OCC(=O)c1ccc([N+](=O)[O-])cc1,15.2%,–
COc1ccc(NS(=O)(=O)c2ccc(F)cc2F)cn1,38.3%,–
Cc1ccc(C)c(-c2nnc(NC(=O)CS(=O)(=O)c3ccccc3)o2)c1,–,13.1 µM (active)
CC1CCCCC1NC(=O)c1cc(=O)[nH]c2ccccc12 (stereo not given),34.6%,–
COc1ccc(C(=O)N2CCN(c3ccc(C(C)=O)cc3F)CC2)cc1S(=O)(=O)NC1CC1,17.8%,–
CC(OC(=O)c1ccccc1NCCO)C(=O)Nc1ccnn1C(C)C (stereo not given),-26.5%,–
COc1ccccc1CNS(=O)(=O)c1cc2c3c(c1)CCC(=O)N3CCC2,-5.97%,–
Cc1ccc(NS(=O)(=O)c2ccc(-c3coc(C)n3)cc2)c(C)c1,32.4%,–
CCCCn1c(N)c(N(CC(C)C)C(=O)c2cnc(C)cn2)c(=O)[nH]c1=O,6.65%,–
COC(=O)C1(C)NC(c2ccccc2OC)C2C(=O)N(c3ccccc3)C(=O)C21 (stereo not given),-7.51%,–
CCCc1cc(=O)oc2c(C)c(OCC(=O)Nc3ccccn3)ccc12,-9.35%,–

Structure (SMILES),"activity change, negative = inhibition",Potency
COCC(=O)Nc1c(C(=O)N2CCCC2)oc2ccccc12,26.7%,–
CN(C)c1cccc(C(=O)N2CCC(n3nccc3NC(=O)C3CCOC3)CC2)c1 (stereo not given),-2.94%,–
Cc1ccc(NS(=O)(=O)c2ccc3c(c2)NC(=O)CO3)cc1,16.8%,–
COC(=O)C1(C)NC(c2ccc(C)cc2)C2C(=O)N(c3ccc(F)cc3)C(=O)C21 (stereo not given),8.12%,–
CC(=O)NC(Cc1c[nH]c2ccccc12)C(=O)NCCc1ccccc1 (stereo not given),-4.66%,–
Cc1cccc(-c2c(NC(=O)c3ccco3)oc3ccc(Cl)cc3c2=O)c1,26.5%,–
COc1cc(C2C(C(=O)c3ccco3)=C(O)C(=O)N2c2cc(C)on2)ccc1OCc1ccccc1 (stereo not given),4.99%,–
C[C@@H]1CC[C@@]2(OC1)O[C@H]1C[C@H]3[C@@H]4CC=C5C[C@@H](O)[C@H](O)C[C@]5(C)C4CC[C@]3(C)[C@H]1[C@@H]2C (stereo not given in full),29.2%,–
CCc1nc(N2CCN(c3nc(C)cc(C)n3)CC2)c2oc3ccccc3c2n1,16.9%,–
CCCc1nnc(NC(=O)CCC(=O)N2CCN(S(=O)(=O)c3ccc(OC)cc3)CC2)s1,-11.4%,–
CCOC(=O)C1CCN(C(=O)COc2cccc3ccccc23)CC1,-0.738%,–
Cc1ccccc1NC(=O)C(C)OC(=O)CCC(=O)N(CC(C)C)c1c(N)n(CC(C)C)c(=O)[nH]c1=O (stereo not given),-7.74%,–
CCN1C(=O)[C@H]2[C@@H](c3ccc(SC4CCCCC4)c(OC)c3)N[C@@](Cc3ccccc3)(C(=O)OC)[C@H]2C1=O,–,2.08 µM (active)
CC1CCCN(S(=O)(=O)c2ccc(N(C(=O)c3cnccn3)C(C(=O)NC3CCCCC3)c3cccs3)cc2)C1 (stereo not given),–,11.7 µM (active)
COc1cc(CNc2ncn[nH]2)ccc1OCc1ccccc1C,17.2%,–
O=C(Cn1cnc2ccccc21)Nc1ccccc1-c1ccccc1,10.1%,–
COC(=O)c1cc(S(=O)(=O)Nc2ccc(C)c(F)c2)c[nH]1,-8.22%,–
CC(C)CN(C(=O)c1ccc2c(c1)OCO2)C1CCS(=O)(=O)C1 (stereo not given),15.5%,–
O=C(NCCSc1ncc(-c2ccccc2)[nH]1)c1ccco1,2.49%,–
COCCNC(=O)CN(C(=O)CCC(=O)Nc1cc(C)on1)c1ccc(C)cc1C,-0.34%,–
Cc1c(Cl)cccc1NC(=S)N(Cc1ccccc1)Cc1cccnc1,–,10.4 µM (active)
Cn1ncc(Br)c1C(=O)NC1CCCC1,104%,–
O=S(=O)(/C=C/c1ccccc1)N1CCNCC1,-8.29%,–
Cc1ccc(Oc2nc3ccccc3n3c(C)nnc23)cc1,15.2%,–

# — PubChem BioAssay AID504832 (National Center for Advancing Translational Sciences (NCATS), 2011)
